# Activity calls are given as the source filed them. Cut-off read from the data, not from the text of the source, unless noted: active = inhibition above about 80%; inactive = the rest.
# Legend:
# [1] = UWB1.289 ovarian carcinoma cell growth inhibition, synergistic combos for chromothripsis tumors, BGB or cisplatin combos (AID 1671456); settings: UWB1.289 ovarian carcinoma cells, stronger effect = higher value;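 note: cells exposed to compound for four days; 0% = vehicle DMSO and 100% = killing by high DMSO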
# [2] = LFS_MB_2R medulloblastoma cell growth inhibition, synergistic combos for chromothripsis tumors, cisplatin combos (AID 1671457); settings: LFS_MB_2R medulloblastoma cells, stronger effect = higher value;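 note: cells exposed to compound for four days before readout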
# [3] = MDA-MB-436 breast carcinoma cell growth inhibition, synergistic combos for chromothripsis tumors, BGB or cisplatin combos (AID 1671458; call rule not given here;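 note: cells exposed for 96 hours; 0% = vehicle DMSO and 100% = killing by high DMSO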); settings: MDA-MB-436 breast carcinoma growth inhibition, drug combinations, stronger effect = higher value
# [4] = UWB1.289_BRCA1 ovarian cancer growth, cell-based, BGB or cisplatin combinations (AID 1671459); settings: UWB1.289 BRCA1 ovarian carcinoma, drug combinations, stronger effect = higher value
# [5] = human astrocyte viability loss, single and combined drugs, cytotoxicity control for chromothriptic childhood tumor combination screen, cell-based, BGB or cisplatin IC20 combos (AID 1671460); settings: Human astrocytes, drug combinations, stronger effect = higher value;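 note: cells exposed to compounds for 96 hours before viability readout; 0% = vehicle and 100% = killing control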
# [6] = growth inhibition of BT084 medulloblastoma cells, cell-based, ICGC_MB145, cisplatin and BGB IC40 combos (AID 1671461); settings: drug combinations, stronger effect = higher value;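 note: cells exposed to drugs for 96 hours; 0% = vehicle DMSO and 100% = high DMSO full killing control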
# [7] = growth inhibition of RCMB18 medulloblastoma cells, cell-based, cisplatin and BGB IC40 combos (AID 1671462); settings: stronger effect = higher value;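 note: cells exposed to compound for four days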
# [8] = growth inhibition of CRL1545 osteosarcoma cells, cell-based, cisplatin and BGB IC20 combos (AID 1671464); settings: stronger effect = higher value;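 note: cells exposed to compound for 96 hours before readout; 0% = vehicle DMSO and 100% = high DMSO killing control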
# [9] = measured here: combination with cisplatin, at 0.5 µM
structure (smiles),measurement,setting,value
O=C(O)CCCCCCCC(=O)O,inhibition,[1]; at 0.5 µM,-13.5% (inactive)
same,inhibition,"[1]; measured here: inhibition with BGB combination, at 0.05 µM",-19.6%
same,inhibition,"[1]; measured here: inhibition with cisplatin combination, at 0.05 µM",-0.85%
same,inhibition,[2]; at 0.5 µM,-13.9% (inactive)
same,inhibition,[2]; [9],-13.8%
same,inhibition,"[2]; measured here: combination with cisplatin, at 5 µM",-48.8%
same,inhibition,[3]; at 0.5 µM,-29.2% (inactive)
same,inhibition,"[3]; measured here: BGB combination, at 0.5 µM",-23.3%
same,inhibition,"[3]; measured here: BGB combination, at 5 µM",-29%
same,inhibition,"[3]; measured here: cisplatin combination, at 0.5 µM",-37.4%
same,inhibition,"[3]; measured here: cisplatin combination, at 5 µM",-23.5%
same,inhibition,"[4]; BGB combination, concentration series, at 5 µM",-15.5%
same,inhibition,[4]; at 0.5 µM,-19.3% (inactive)
same,inhibition,"[4]; cisplatin combination, concentration series, at 5 µM",-16.1%
same,inhibition,[5]; at 0.5 µM,-11.4% (inactive)
same,inhibition,"[5]; measured here: combo with BGB IC20, at 0.5 µM",-13.8%
same,inhibition,"[5]; measured here: combo with cisplatin IC20, at 0.5 µM",-20%
same,inhibition,[6]; at 0.5 µM,-17.8% (inactive)
same,inhibition,"[6]; cisplatin combination, at 0.5 µM",-4.5%
same,inhibition,"[6]; cisplatin combination, at 5 µM",-12.5%
same,inhibition,"[6]; measured here: BGB IC40 combination 0.05 uM, at 0.05 µM",4.07%
same,inhibition,"[6]; single agent, at 5 µM",-1.2%
same,inhibition,[7]; at 0.5 µM,-9.8% (inactive)
same,inhibition,"[7]; cisplatin combo, at 5 µM",-40.4%
same,inhibition,"[7]; measured here: BGB IC40 combination, at 0.05 µM",-4.46%
same,inhibition,[7]; [9],-13.4%
same,inhibition,"[7]; single agent, at 5 µM",-26.4%
same,inhibition,[8]; at 0.5 µM,-28.2% (inactive)
same,inhibition,"[8]; measured here: with BGB IC20 combination, at 0.5 µM",-60.3%
same,inhibition,"[8]; measured here: with cisplatin IC20 combination, at 0.5 µM",-14.7%
same,inhibition,"[8]; single agent, at 0.05 µM",-52%
same,inhibition,"[8]; single agent, at 5 µM",-52.1%
